This is a sample that favours compounds with a hit; in the whole collection about 7.3% have one here.
VP16 counter: counter-screen for ROR gamma inhibitors: Gal4-VP16 reporter | Drosophila S2 Gal4-VP16 UAS-luciferase, luminescence, 20 h | Potency, µM (top dose mostly 53.6 µM), for the others: top-dose activity, negative = inhibition, actives largely listed as inhibitors | 310,000 compounds, 3.5% hits | AID 2546;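 note: Gal4-VP16 expression switched on by copper sulfate through the metallothionein promoter; nearly all actives have a fitted effect of over 50% in size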
Tau fluor cs: counter-screen for tau fibril formation inhibitors; tau K18 P301L Alexa594 fluorescence, heparin fibrillization; Potency, µM (titrated, usually from 57.7 µM), without a hit: at the highest dose activity change, negative = decrease; 280,000 compounds, 0.93% hits; note: nearly all actives have a fitted effect of over 55% in size
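Human tau K18 P301L (15 uM unlabeled, 0.24 uM Alexa 594-labeled) in 100 mM sodium acetate pH 7 with 20 uM heparin, 6 hr at 37 C. ThT 30 uM added, 1 hr ambient; Alexa 594 FP and total fluorescence read at 555/632 nm.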
RORgamma inh: inhibitors of mouse ROR gamma transcriptional activity; 310,000 compounds, 5.4% hits; Drosophila S2 Gal4-RORgamma UAS-luciferase reporter, 20 h; P51450; AID 2551; Potency, µM (top dose mostly 53.6 µM), for the others: at the highest dose activity change, negative = inhibition, usual class: inhibitors; note: nearly all actives have a fitted effect of over 60% in size
Target sequence (P51450 whole entry, looked up, the tested form may be a part): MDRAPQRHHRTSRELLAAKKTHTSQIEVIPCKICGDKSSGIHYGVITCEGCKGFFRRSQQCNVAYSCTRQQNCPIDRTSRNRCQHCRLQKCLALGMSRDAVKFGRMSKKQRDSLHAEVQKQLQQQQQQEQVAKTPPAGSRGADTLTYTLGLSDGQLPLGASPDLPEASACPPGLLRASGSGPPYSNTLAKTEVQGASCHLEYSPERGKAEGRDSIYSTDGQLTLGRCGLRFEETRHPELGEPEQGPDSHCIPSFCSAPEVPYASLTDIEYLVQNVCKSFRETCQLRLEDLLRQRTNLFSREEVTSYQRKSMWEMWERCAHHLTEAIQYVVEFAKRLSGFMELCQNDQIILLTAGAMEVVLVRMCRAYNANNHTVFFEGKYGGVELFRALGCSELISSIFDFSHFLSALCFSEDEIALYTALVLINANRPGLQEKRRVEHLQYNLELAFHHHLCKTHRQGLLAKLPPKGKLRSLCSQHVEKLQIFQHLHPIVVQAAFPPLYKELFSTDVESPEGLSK
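Stable Schneider cell line, Gal4 DNA-binding domain fused to ROR gamma, UAS-luciferase. Cmpd 1 hr RT → CuSO4 700 uM final → 20 hr RT → luciferase reagent 10 min → luminescence.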
Tau fibril FP: tau fibrillization inhibition (FP). K18 P301L tau heparin fibrillization, Alexa594 FP, 6 h. Potency, µM (highest dose often 57.7 µM), for the others: at the top dose activity, negative = inhibition, actives largely listed as inhibitors. P10636. 280,000 compounds, 0.39% hits; note: nearly all actives have a fitted effect of over 55% in size
Target sequence (P10636 561-689 P618L limits assumed): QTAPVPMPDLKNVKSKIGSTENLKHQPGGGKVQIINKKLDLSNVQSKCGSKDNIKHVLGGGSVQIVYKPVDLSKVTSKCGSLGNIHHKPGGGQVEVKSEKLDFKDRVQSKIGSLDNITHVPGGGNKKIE
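Read-out: fluorescence polarization of Alexa 594-labeled tau (0.24 uM), 555 nm excitation, 632 nm emission. Mixtures held 15 uM unlabeled K18 P301L, compound and 20 uM heparin, pH 7 acetate buffer, incubated 6 hr at 37 C.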
Tau fibril ThT: inhibitors of human tau fibril formation, thioflavin T binding; Potency, µM (doses to about 57.4 µM), without a hit: at the top dose activity, negative = inhibition, usual class: inhibitors; recombinant tau K18 P301L (four-repeat tau fragment), heparin-induced fibrillization, ThT fluorescence; P10636; 270,000 compounds, 2.1% hits; note: nearly all actives have a fitted effect of over 55% in size
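Tau K18 P301L fragment (15 uM unlabeled plus 0.24 uM Alexa 594-labeled) in 100 mM sodium acetate pH 7 with compound, fibrillization induced by 20 uM heparin for 6 hr at 37 C. Thioflavin T (30 uM) added, fluorescence read after 1 hr (ex 450, em 510 nm).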
* hit, by the source's call; ? = inconclusive; / = no result shown; [ ] = dose if it differs, or a comment. Calls come from the whole dose curve; as a rule, active = well fitted curve in the direction sought with a large enough effect; inconclusive = small, poorly fitted or top-dose-only effect, or another doubt; inactive = no such curve, though single readings can be large; an effect the other way counts as inactive or inconclusive. % is set by controls: 0 for no effect and ±100 for the full control effect; potency is the fitted concentration of half-maximal effect.

SMILES | VP16 counter | Tau fluor cs | RORgamma inh | Tau fibril FP | Tau fibril ThT
COc1cc(OC)c(C2CC(=O)N3CN(c4ccccc4C)CSC3=C2C#N)cc1OC (configuration not stated) | -13.7% | -24.3% | -41.2% | 31.6µM* | 28.2µM*
C=CCn1c(-c2ccccc2)nc(=S)c2c1CCCC2 | -4.5% | 1.5% | -26.2% | 1.2% | -0.8%
CCOc1ccc(NC(=S)NCc2ccc3c(c2)OCO3)cc1 | ? | ? | 7.94µM* | -5.0% | ?
CO[C@@H]1COC(=O)[C@@H](CCSC)NC(=O)C/C=C\[C@@H](C)COC(=O)CCC[C@H]1C | -5.9%[10 µM] | -0.4%[11.6 µM] | -14.7%[10 µM] | -3.1%[11.6 µM] | -2.8%[11.5 µM]
Oc1c(Cl)cc(Cl)cc1C=Nc1cc(C(F)(F)F)ccc1N1CCc2ccccc2C1 | ? | -27.7% | ? | ? | 28.2µM*
CN1CCN(C(CNC(=O)c2c(F)cccc2F)c2ccc3c(c2)OCO3)CC1 (configuration not stated) | / | 7.2% | / | -2.3% | 5.6%
COc1cccc(/C=N/Nc2nccnc2Cl)c1O | 7.08µM* | -5.3% | 3.16µM* | 4.5% | ?
C(=N\Nc1nc(-c2ccccc2)cs1)/c1ccco1 | ? | 14.1µM*[quencher] | ? | ? | 14.1µM*
O=C(COC(=O)c1ccc(Br)cc1)NCc1ccc(F)cc1 | 4.4% | -9.9% | -6.2% | -5.3% | 0.7%
COc1ccc(Nc2nc(-c3ccccc3)nc3ccccc23)c(OC)c1 | -3.0% | 25.1µM*[quencher] | -17.4% | 7.8% | ?
CN1C(=O)C2C3c4ccccc4C(c4ccccc43)[C@@H]2C1=O (some centres not stated) | 3.5% | / | 2.6% | / | /
COc1cc2c(cc1OC)CN(CCC(=O)c1ccc(Br)cc1)CC2 | ? | 3.8% | 11.2µM* | 11.6% | ?
O=C(Nc1ccc(-c2nc3cccnc3s2)cc1)C1CCCO1 (configuration not stated) | 11.2µM* | -14.7% | 17.8µM* | -12.4% | -10.2%
O=C(COc1cccc2cccnc12)NNC(=S)Nc1ccccc1 | -2.4% | -10.1% | 0.891µM* | 4.0% | ?
O=C(Nc1nc2c(s1)CCCC2)c1ccc(Br)s1 | ? | ? | 11.2µM* | -5.9% | ?
COc1cccc(CNC(=S)Nc2cc(C)ccc2C)c1 | 6.31µM* | -5.7% | 3.16µM* | 0.2% | 4.5%
C=CCN1C(=O)NC(c2ccc(OC)cc2)(C(F)(F)F)S/C1=C(\C#N)c1nnc(N2CCOCC2)n1-c1ccccc1 (configuration not stated) | 12.6µM* | 6.4% | 4.47µM* | -4.5% | -15.4%
COc1cc(Cl)c(C)cc1NC(=O)CSc1cc(=O)n(C)c2cc(Cl)ccc12 | / | -13.0% | / | -9.5% | ?
CC(=O)ON(C(C)=O)S(=O)(=O)c1ccc(Cl)cc1 | -6.8% | -12.9% | -7.2% | -0.6% | -20.0%
S=C(Nc1ccccn1)c1ccccn1 | 3.16µM* | -18.7% | 7.08µM* | -16.7% | ?
CCOC(=O)c1c(S(=O)(=O)N2CCC(C(=O)Nc3ccc(C)cn3)CC2)c(C)n(C)c1C | / | -8.2% | / | -2.5% | -4.2%
CCc1sc(C(=O)Nc2ncccc2C)cc1C | -14.8% | / | -4.7% | / | /
COC(=O)c1n[nH]n(-c2ccccc2)c1=O | / | -10.9% | / | -10.3% | -8.4%
Cc1cccc2sc(NNC(=O)c3cc(-c4cccs4)nc4ccccc34)nc12 | 17.8µM* | ? | 0.251µM* | ? | ?
CN1CCCN(C(=O)c2ccc(Br)cc2)CC1 | 4.1% | / | ? | / | /
SMILES | VP16 counter | Tau fluor cs | RORgamma inh | Tau fibril FP | Tau fibril ThT
COc1cccc(NC(=O)Nc2ccc3c(c2)nc(C)n3C)c1 | 11.2µM* | -17.6% | 8.91µM* | 10.7% | ?
O=S1(=O)N=C(N/N=C/c2ccco2)c2ccccc21 | ? | -1.8% | 7.94µM* | -0.9% | -10.5%
CC(/C=N/Nc1nc2ccccc2[nH]1)=C\c1ccccc1 | 7.08µM* | ? | 6.31µM* | 14.1% | ?
Oc1ccc2ccccc2c1/C=N/Nc1ccccc1 | ? | 11.2µM*[quencher] | ? | ? | 17.8µM*
COCCNC(=S)N/N=C(\C)c1ccccc1OC | 6.31µM* | -3.9% | 2.51µM* | -9.0% | -4.7%
Cc1ccc(SC(CC(=O)c2ccc(C)cc2)C(=O)O)cc1 (configuration not stated) | ? | -9.4% | ? | -14.3% | ?
O=C(Nc1ccccc1)Nc1ccc(S(=O)(=O)N2CCCCC2)cc1 | -1.7% | 15.8µM*[quencher] | ? | 31.6µM* | 12.2%
Cc1ccc(Cl)cc1Nc1nc(-c2sc(NC(=O)C(C)(C)C)nc2C)cs1 | 11.2µM* | ? | ? | 2.7% | ?
Cc1ccc(-n2nc(C)c3c2OC(N)=C(C#N)C3c2ccoc2)cc1 (configuration not stated) | 11.5% | ? | -8.7% | ? | 12.6µM*
Cc1cc(C)cc(-n2ccn3c(CC(C)(C)CC(=O)O)nnc3c2=O)c1 | / | -5.5% | / | 2.8% | -0.3%
O=C(Nc1ccc(-c2nc3ccccc3o2)cc1)C1CCCO1 (configuration not stated) | ? | -13.5% | -35.2% | -7.7% | ?
O=c1cc(-c2ccc([N+](=O)[O-])cc2)nc2cc(-c3ccc(Cl)cc3)[nH]n12 | 4.0% | ? | ? | -0.7% | 2.24µM*
Cc1ncc(CN2CCCC(C(=O)Nc3ccc(-c4cccc(F)c4)cc3)C2)n1C (configuration not stated) | -9.0% | / | -18.0% | / | /
COC(=O)COc1ccc(S(=O)(=O)Nc2ccccc2SC)cc1 | -0.4% | -3.1% | -0.8% | -10.3% | 0.2%
CCOC(=O)/C(C#N)=N/Nc1c(C)n(C)n(-c2ccccc2)c1=O | 11.2% | 0.5% | -34.1% | -3.4% | -7.8%
COc1c(O)ccc(/C=N\NC(=O)c2ccc3c(c2)OCO3)c1[N+](=O)[O-] | ? | / | 10µM* | / | /
N#CC1=C2SCN(Cc3ccccc3)CN2C(=O)CC1c1ccc2c(c1)OCO2 (configuration not stated) | -3.9% | -22.6% | 1.6% | ? | 20µM*
O=C(Nc1cc2ccc(O)cc2oc1=O)c1ccc(F)cc1 | / | -1.2% | / | -7.1% | 3.1%
Cn1c(CSc2nc3ccccc3s2)n[nH]c1=S | -5.8%[0.365 µM] | -0.1% | ? | 5.4% | -6.2%
COc1ccc(/C=N/NC(=O)c2cc3c(OC)ccc(OC)c3[nH]2)cc1O | ? | / | -42.4% | / | /
Cc1ccc(C(=O)Nc2nc(=O)n(C)s2)cc1 | 11.2µM* | -2.0% | 8.91µM* | -5.5% | 5.6%
COc1cccc(/C=N/Nc2nc3ccccc3[nH]2)c1O | 2.24µM* | -29.6% | 0.708µM* | 12.8% | ?
O=C(Nc1ccc(Cl)cc1)Nc1nnc(SCc2ccccc2)s1 | -6.2% | -17.9% | 11.8% | -8.2% | 14.6%
O=c1c2ccccc2nc(/C=C/c2ccccc2)n1CCCO | -14.5% | / | -0.7% | / | /

Assay outcomes as filed in PubChem.
